A short description of test [1]: yeast TOR pathway RPL19A-GFP modulators, primary screen, cell-based, S. cerevisiae, multiplex flow cytometry (AID 1862; in the data active = percent of DMSO control GFP below about 86%;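 also: lower values mimic rapamycin by blocking the RPL19A rise seen in DMSO cells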). The note with it: S. cerevisiae RPL19A-GFP strain, flow cytometry fluorescence, 3 h; at 10 µM; stronger effect = lower value.
The nature of test [2]: modulators of MEP2-GFP levels in yeast, primary screen, S. cerevisiae, multiplex flow cytometry (AID 1867;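 active = GFP response, as percent of the DMSO control, above the screen-wide mean plus 3 SD, about 139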;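 also: median GFP channel fluorescence of barcode-gated MEP2-GFP cells measured by flow cytometry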). The conditions noted are these: S. cerevisiae MEP2-GFP strain, 3 h, at 10 µM, stronger effect = higher value. On the technique in general: Flow cytometry measures light scatter and fluorescence of single cells or particles in a stream.
Test [3] can be described thus: modulators of CIT2-GFP expression in yeast, primary screen, S. cerevisiae, GFP fusion, multiplex flow cytometry (AID 1870;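 active = percent response above a set limit, the screen-wide mean plus 3 SD, cut at about 130% in these data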;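 also: barcoded CIT2-GFP strain pooled with four other GFP strains with rapamycin as positive control; median GFP fluorescence per well over plate mean of DMSO wells so 100% = DMSO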). The note with it: 3 h, at 10 µM, stronger effect = higher value.
A short description of test [4]: modulators of LAP4-GFP expression in yeast, primary screen, S. cerevisiae, multiplex flow cytometry (AID 1873;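 active = GFP signal, as percent of the solvent control, above the screen mean plus 3 SD, about 149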). The note with it: 3 h, at 10 µM, stronger effect = higher value.
The nature of test [5]: modulators of AGP1-GFP expression in yeast TOR pathway, primary screen, cell-based, multiplex flow cytometry, S. cerevisiae (AID 1887;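 active = GFP signal above the screen-wide mean plus 3 SD, that is over about 124.5% of the solvent control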;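 also: AGP1-GFP fusion strain of S. cerevisiae within a five-strain barcoded multiplex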). The conditions noted are these: 3 h, at 10 µM, stronger effect = higher value.
Test [6] in a line: inhibitors of CD8+ T cell-vesicle binding, pilot screen, LFA-1/ICAM-1 modulator project, MLPCN validation set, flow cytometry (AID 2523;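 active = response below a set limit, under 55% cells CD8-positive and vesicle-bound, and CD8 cells' 90th-percentile brightness under 279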;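 as to vesicle binding response: mean PE anti-B7-1 fluorescence of CD8+ cells relative to row control; 100% = QL9-loaded vesicles with DMSO vehicle in the same plate row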). The note with it: 2C mouse CD8+ T cells, at 7 µM, stronger effect = lower value; double positive events: measured here: CD8+/vesicle+ event percentage.
The target in test [7] is Integrin beta-1 (Homo sapiens) + Integrin alpha-4 (Homo sapiens) (UniProt P13612+P05556). The test can be described thus: inhibition of HUTS-21 binding to VLA-4, pilot screen, VLA-4 allosteric modulator project, U937 cells, HUTS-21 mAb, flow cytometry, validation set (AID 2674;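 active = inhibition above 50%, about 3 SD of the validation set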;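 also: antibody binding induced by the VLA-4 ligand LDV present at three times its Kd; 0% = LDV ligand with antibody and no compound and 100% = antibody without LDV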). The note with it: HUTS-21 LIBS mAb binding, at 6.7 µM, stronger effect = higher value.
A short description of test [8]: superoxide lowering in aged yeast cells, pilot screen, validation compound set (AID 2706;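 active = superoxide response below 65% of plate, a cut near 3 SD across the whole screen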;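 also: yeast exposed to compound for one week at 30 degrees C before staining; 100% = mean of all compound wells on the same plate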). The conditions noted are these: S. cerevisiae aging, superoxide DHE fluorescence; at 10 µM; stronger effect = lower value.
Test [9] addresses Beta-adrenergic receptor kinase 1 (Homo sapiens) (UniProt P25098). In words: GRK2 binders displacing RNA aptamer, biochemical, validation, human GRK2, bead flow cytometry (AID 488806;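 active = aptamer binding inhibition above 30%, about 3 SD of noise from non-fluorescent compounds; inactive = inhibition at or below 30%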). The conditions noted are these: bead-bound GRK2, FAM-aptamer displacement, at 10 µM, stronger effect = higher value.
Test [10] concerns the target Beta-2 adrenergic receptor (Homo sapiens) (UniProt P07550). The test can be described thus: beta2AR agonists driving receptor internalization, pilot screen, cell-based, FAP fluorogen, flow cytometry, validation set (AID 504459;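 active = percent response above 42, roughly 3 SD of non-fluorescent test compounds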;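 also: agonist-driven loss of surface beta2AR via internalization measured by FAP dye flow cytometry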). The note with it: Am2.2-beta2AR cells, FAP surface receptor flow cytometry; at 10 µM; stronger effect = higher value.
Test [11] deals with AP-2 complex subunit beta (Homo sapiens) (UniProt P63010). The test can be described thus: inhibitors of arrestin peptide binding to AP2, pilot screen, biochemical, validation set, GST-AP2 beads, flow cytometry (AID 504541;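 active = inhibition above 54%, about 3 SD of non-fluorescent compounds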;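 also: AP2 carries R879A mutation and is captured from E. coli lysate; bead-bound FITC arrestin peptide fluorescence measuring arrestin peptide binding to AP2; 0% = DMSO wells and 100% = excess unlabeled arrestin peptide control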). The conditions noted are these: FITC arrestin peptide, at 10 µM, stronger effect = higher value.
Test [12] in a line: yeast V-ATPase proton transport modulators, S. cerevisiae, pHLuorin, HTS validation (AID 504600; in the data active = response above about 15%;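 also: plate controls were DMSO for no effect and reference compound for full effect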). The conditions noted are these: S. cerevisiae pHLuorin cytosolic pH, at 10 µM, stronger effect = higher value.
The test system of test [13] is anti-desmoglein-3 scFv antibody binding to human DSG3. The test can be described thus: inhibitors of anti-DSG3 scFv binding to DSG3, pilot screen, biochemical, validation compound set, bead-based, flow cytometry (AID 588368;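 active = binding below the plate cutoff, the plate median minus 3 SD, with a reading above zero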;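 also: signal is the median channel fluorescence of bead-bound GFP antibody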). The note with it: Protein G beads, DSG3-Fc, scFv-GFP binding, at 10 µM, stronger effect = lower value.
Test [14] has as its system Botulinum neurotoxin type F light chain protease (Clostridium botulinum). In words: Botulinum neurotoxin type F light chain protease inhibition, multiplex microsphere flow cytometry, validation set (AID 588459). The note with it: multiplex microsphere protease substrate cleavage assay, at 10 µM, stronger effect = higher value.
Test [15] has as its target Botulinum neurotoxin type A (Clostridium botulinum) (UniProt P0DPI0). In words: BoNT/A light chain protease inhibitors, biochemical, multiplex microsphere flow cytometry, validation set (AID 588460). The note with it: at 10 µM, stronger effect = higher value.
Test [16] deals with Lethal factor (Bacillus anthracis) (UniProt P15917). The test can be described thus: Lethal factor protease inhibitors, Bacillus anthracis, multiplex microsphere cleavage assay, validation set (AID 588461). The note with it: flow cytometry, at 10 µM, stronger effect = higher value.
Test [17] is described as follows: inhibitors of fungal efflux pumps CDR1, CDR2, MDR1, pilot screen, validation compound set, multiplex, phenotypic (AID 588506;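 active = efflux inhibition above 0.42, the validation set average plus 4 SD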;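 also: Nile Red retained in cells so higher fluorescence means more efflux inhibition; 0 = negative control wells and 1 = enniatin B 25 µM full block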). The conditions noted are these: S. cerevisiae pump-expressing triplex, Nile Red efflux flow cytometry; at 10 µM; stronger effect = higher value.
Test [18] deals with ATP-binding cassette sub-family B member 6 (Homo sapiens) (UniProt Q9NP58). The test can be described thus: ABCB6 transporter inhibitors, pilot screen, K562-ABCB6 cells, flow cytometry, validation set (AID 588550;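 active = inhibition above the screen-wide mean plus 3 SD, about 51%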;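 also: 0% = DMSO wells and 100% = benzethonium chloride 70 µM positive control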). The note with it: K562-ABCB6 porphyrin accumulation, 1 h, at 10 µM, stronger effect = higher value.
The nature of test [19]: promoters of myeloid differentiation in arrested cells, primary screen, cell-based, GFP/MAC1 double positive, flow cytometry, validation set (AID 588685;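 active = differentiation response of at least 50%, scaled between solvent and reference control, from cells with both markers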;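 also: compound exposure lasts four days before antibody staining and flow analysis; 0% = DMSO wells and 100% = 5 µM fulvestrant positive control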). The conditions noted are these: ER-HoxA9 marrow cells, stronger effect = higher value.

Molecules are shown by their SMILES. Results filed as inconclusive are left out. Calls of active or inactive are those of the source. Unless noted, no rule for the calls is given here.

Sequence of Botulinum neurotoxin type A (Clostridium botulinum) (P0DPI0 whole entry, looked up): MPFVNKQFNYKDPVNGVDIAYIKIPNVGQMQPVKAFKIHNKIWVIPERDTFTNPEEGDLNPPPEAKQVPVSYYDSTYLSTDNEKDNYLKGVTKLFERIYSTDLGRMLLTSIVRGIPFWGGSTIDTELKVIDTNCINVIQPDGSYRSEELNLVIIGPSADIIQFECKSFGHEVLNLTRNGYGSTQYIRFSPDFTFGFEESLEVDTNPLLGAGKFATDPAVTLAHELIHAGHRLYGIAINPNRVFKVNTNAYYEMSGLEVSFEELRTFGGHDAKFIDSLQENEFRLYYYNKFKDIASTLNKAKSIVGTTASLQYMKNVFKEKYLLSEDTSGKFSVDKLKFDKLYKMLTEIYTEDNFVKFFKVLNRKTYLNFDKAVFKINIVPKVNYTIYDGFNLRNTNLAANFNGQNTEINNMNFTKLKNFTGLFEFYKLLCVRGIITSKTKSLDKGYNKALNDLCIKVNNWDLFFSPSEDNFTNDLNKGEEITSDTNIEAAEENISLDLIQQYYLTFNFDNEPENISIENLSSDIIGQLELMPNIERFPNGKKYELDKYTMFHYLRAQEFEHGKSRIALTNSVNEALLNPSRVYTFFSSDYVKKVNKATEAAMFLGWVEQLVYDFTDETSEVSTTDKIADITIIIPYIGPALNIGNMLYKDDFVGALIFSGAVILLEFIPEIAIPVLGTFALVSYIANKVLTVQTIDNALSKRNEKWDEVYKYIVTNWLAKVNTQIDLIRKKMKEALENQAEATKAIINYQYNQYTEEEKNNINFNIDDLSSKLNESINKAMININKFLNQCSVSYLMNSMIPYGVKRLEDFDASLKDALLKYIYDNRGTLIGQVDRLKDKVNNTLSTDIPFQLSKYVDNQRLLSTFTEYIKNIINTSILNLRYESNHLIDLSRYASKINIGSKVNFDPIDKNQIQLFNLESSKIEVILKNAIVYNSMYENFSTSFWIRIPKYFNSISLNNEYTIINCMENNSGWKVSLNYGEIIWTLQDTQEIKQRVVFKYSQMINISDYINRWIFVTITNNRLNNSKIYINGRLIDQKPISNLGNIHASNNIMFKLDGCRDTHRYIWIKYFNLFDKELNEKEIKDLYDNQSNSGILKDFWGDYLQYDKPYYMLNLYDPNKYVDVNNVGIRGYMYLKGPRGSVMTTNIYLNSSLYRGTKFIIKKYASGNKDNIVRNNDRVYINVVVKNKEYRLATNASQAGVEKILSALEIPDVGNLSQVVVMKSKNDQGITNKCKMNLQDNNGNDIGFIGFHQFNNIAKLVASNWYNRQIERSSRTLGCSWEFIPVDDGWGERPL
Sequence of Beta-adrenergic receptor kinase 1 (Homo sapiens) (P25098 whole entry, looked up): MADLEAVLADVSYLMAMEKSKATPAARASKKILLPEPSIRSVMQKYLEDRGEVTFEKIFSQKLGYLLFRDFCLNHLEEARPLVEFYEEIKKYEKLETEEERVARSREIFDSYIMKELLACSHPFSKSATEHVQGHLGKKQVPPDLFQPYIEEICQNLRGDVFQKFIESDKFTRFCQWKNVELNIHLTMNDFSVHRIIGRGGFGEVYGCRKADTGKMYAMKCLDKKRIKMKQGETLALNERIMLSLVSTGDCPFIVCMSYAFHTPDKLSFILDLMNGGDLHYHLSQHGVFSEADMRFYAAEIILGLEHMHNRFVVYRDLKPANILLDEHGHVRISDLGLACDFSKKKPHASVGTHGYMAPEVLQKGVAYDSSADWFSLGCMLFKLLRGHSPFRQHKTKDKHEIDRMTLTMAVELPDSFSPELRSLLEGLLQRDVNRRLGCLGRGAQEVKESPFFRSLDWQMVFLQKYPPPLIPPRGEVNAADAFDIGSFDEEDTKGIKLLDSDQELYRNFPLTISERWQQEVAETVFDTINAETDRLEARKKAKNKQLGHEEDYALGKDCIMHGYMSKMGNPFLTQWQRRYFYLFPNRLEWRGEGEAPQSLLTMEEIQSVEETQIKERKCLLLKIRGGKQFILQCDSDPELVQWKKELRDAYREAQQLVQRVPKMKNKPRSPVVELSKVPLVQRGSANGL
Sequence of ATP-binding cassette sub-family B member 6 (Homo sapiens) (Q9NP58 whole entry, looked up): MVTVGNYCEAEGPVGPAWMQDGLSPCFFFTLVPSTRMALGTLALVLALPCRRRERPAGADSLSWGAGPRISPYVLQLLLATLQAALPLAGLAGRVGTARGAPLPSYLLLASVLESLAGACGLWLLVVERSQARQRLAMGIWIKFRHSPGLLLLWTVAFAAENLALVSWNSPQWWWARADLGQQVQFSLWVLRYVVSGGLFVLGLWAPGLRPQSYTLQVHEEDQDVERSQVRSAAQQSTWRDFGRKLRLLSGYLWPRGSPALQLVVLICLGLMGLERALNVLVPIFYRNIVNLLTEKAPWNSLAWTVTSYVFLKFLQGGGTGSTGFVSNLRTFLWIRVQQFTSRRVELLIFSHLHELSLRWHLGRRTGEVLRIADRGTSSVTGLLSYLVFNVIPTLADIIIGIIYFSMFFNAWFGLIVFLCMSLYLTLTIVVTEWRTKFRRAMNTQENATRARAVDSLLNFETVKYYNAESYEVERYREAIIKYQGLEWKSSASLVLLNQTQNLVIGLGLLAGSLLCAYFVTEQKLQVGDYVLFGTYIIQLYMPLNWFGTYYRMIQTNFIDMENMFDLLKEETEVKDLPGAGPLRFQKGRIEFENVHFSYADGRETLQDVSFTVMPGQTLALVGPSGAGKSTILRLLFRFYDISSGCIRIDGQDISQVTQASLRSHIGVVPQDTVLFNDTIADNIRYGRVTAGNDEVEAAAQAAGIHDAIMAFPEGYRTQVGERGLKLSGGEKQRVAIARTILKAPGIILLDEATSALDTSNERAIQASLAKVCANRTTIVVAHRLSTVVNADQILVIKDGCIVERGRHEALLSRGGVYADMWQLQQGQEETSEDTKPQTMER
Sequence of Lethal factor (Bacillus anthracis) (P15917 whole entry, looked up): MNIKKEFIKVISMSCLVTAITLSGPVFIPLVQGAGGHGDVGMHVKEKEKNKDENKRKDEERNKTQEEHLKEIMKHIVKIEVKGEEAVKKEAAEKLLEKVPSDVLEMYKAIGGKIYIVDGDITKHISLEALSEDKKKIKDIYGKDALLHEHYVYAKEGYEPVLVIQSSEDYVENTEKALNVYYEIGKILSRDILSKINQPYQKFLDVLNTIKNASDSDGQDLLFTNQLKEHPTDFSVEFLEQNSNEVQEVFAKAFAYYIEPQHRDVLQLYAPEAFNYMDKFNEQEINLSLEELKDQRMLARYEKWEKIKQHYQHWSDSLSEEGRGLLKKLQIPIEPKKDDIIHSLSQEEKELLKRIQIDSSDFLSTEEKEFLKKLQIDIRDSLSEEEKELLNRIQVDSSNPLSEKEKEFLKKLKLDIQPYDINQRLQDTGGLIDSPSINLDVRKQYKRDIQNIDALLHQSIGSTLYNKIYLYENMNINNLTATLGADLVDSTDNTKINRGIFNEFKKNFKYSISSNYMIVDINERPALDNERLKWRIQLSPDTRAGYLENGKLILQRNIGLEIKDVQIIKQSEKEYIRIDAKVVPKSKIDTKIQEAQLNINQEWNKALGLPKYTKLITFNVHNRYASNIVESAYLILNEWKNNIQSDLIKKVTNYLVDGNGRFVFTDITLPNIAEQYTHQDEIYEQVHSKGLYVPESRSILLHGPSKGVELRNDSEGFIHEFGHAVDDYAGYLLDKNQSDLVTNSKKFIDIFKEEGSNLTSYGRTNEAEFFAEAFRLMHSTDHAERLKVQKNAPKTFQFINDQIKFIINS
Sequence of Beta-2 adrenergic receptor (Homo sapiens) (P07550 whole entry, looked up): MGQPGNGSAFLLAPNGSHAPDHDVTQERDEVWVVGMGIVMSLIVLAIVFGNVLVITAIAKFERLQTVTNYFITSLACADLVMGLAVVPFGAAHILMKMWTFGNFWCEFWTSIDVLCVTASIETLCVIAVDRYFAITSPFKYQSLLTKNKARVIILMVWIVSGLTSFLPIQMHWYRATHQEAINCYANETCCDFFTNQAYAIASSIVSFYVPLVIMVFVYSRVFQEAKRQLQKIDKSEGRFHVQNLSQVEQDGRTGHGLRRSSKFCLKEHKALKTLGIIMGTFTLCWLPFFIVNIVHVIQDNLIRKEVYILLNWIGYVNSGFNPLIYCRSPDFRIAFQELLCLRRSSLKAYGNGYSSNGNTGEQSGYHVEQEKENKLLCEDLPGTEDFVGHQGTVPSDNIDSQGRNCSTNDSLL
Sequence of AP-2 complex subunit beta (Homo sapiens) (P63010 whole entry, looked up, one chain of several): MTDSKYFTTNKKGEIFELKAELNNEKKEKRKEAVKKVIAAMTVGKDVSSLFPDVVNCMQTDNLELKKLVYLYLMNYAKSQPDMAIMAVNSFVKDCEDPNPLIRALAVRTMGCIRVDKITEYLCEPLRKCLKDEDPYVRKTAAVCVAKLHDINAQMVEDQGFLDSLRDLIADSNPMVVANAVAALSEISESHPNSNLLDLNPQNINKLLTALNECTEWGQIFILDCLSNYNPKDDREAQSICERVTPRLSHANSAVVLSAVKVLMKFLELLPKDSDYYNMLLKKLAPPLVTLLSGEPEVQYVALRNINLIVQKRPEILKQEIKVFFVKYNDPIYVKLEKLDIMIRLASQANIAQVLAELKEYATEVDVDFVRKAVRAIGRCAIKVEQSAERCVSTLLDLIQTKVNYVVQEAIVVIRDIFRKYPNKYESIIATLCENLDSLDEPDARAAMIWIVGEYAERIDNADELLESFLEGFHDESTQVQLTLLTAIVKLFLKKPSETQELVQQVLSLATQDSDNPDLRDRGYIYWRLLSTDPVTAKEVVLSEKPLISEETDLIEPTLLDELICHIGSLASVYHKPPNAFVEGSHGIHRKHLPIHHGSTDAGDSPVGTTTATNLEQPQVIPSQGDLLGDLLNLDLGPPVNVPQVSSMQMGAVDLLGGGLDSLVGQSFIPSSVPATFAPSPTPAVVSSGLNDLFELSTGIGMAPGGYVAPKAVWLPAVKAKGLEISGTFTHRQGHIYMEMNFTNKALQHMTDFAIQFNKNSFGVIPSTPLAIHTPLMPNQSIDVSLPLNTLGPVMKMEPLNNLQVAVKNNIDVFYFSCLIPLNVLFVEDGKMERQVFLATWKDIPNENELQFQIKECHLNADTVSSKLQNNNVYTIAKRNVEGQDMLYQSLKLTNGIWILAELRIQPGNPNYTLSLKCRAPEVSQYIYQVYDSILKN

Broadly, the inhibition is the change of the read-out against control, counted positive when it falls. As to `O=C1NC(=O)C2(Cc3ccccc3N3CCCC32)C(=O)N1c1ccc(Cl)cc1` (stereo not given), the percent of DMSO control GFP in test [1] was 106% (inactive). Also, the GFP response vs DMSO in test [2] was 88.8% (inactive); in test [4], 93.3% (inactive). Moreover, in [3], the percent response of DMSO control is 101% (inactive). In addition, the GFP response, % of DMSO in [5] was 97.5% (inactive). The molecule further returned a double positive events in test [6] of 64.8%. Also, the vesicle binding response in test [6] was 186% (inactive). Also, the inhibition in test [7] was 14.1% (inactive); in test [11] it was -2.86% (inactive); in test [14] it was -0.7% (inactive); in test [15], 0.8% (inactive); in [16], 0.9% (inactive); in test [18], 12% (inactive). The superoxide response (% of plate) in test [8] is 104% (inactive). Also, the aptamer binding inhibition in test [9] is 6% (inactive). In addition, the response in test [10] is -5.5% (inactive); in test [12], 0.31% (inactive). The binding (% of control) in test [13] was 100% (inactive). The efflux inhibition (fraction of control) in [17] is 0.24 (inactive). Moreover, the differentiation response in [19] is 1.22% (inactive).

Take `CC(C)CC12CN3CCN(CC(C3)C1O)C2` (stereo not given): the percent of DMSO control GFP in test [1] was 89.8% (inactive). Moreover, the GFP response vs DMSO is 116% (inactive) in [2] and 89.7% (inactive) in test [4]. Also, in [3], the percent response of DMSO control was 111% (inactive). Also, the GFP response, % of DMSO in test [5] was 105% (inactive). In addition, the double positive events in test [6] worked out at 65.4%. The vesicle binding response in test [6] was 153% (inactive). Moreover, the inhibition in [7] was -2.27% (inactive); in [11], -0.1% (inactive); in [14] it was 3.6% (inactive); in [15] it was -0.7% (inactive); in test [16], -4.5% (inactive); in test [18], 13% (inactive). Moreover, in [8], the superoxide response (% of plate) was 91.5% (inactive). Besides, the aptamer binding inhibition in test [9] is -7% (inactive). The values for the response in test [10] and in test [12] were 4.34% (inactive) and -1.9% (inactive), respectively. Moreover, the binding (% of control) in [13] was 110% (inactive). In addition, the efflux inhibition (fraction of control) in test [17] is -0.28 (inactive). In addition, in test [19], the differentiation response was 10.6% (inactive).

Turning to `[N-]=[N+]=CC(=O)OC[C@H](N)C(=O)O`, the percent of DMSO control GFP in [1] was 102% (inactive). The GFP response vs DMSO in test [2] was 102% (inactive); in [4], 109% (inactive). The percent response of DMSO control in test [3] was 100% (inactive). Also, the GFP response, % of DMSO in [5] is 110% (inactive). The molecule also gave a double positive events in test [6] of 64.4%. Besides, the vesicle binding response in test [6] is 133% (inactive). The inhibition was 12.5% (inactive) in [7]; 4.06% (inactive) in [11]; 2.7% (inactive) in [14]; 1.2% (inactive) in test [15]; 2.3% (inactive) in test [16]; 5% (inactive) in [18]. The superoxide response (% of plate) in test [8] is 97.4% (inactive). The aptamer binding inhibition in test [9] is 5% (inactive). Further, the response was -13% (inactive) in test [10] and 2.12% (inactive) in [12]. Further, in [13], the binding (% of control) is 92.8% (inactive). In addition, the efflux inhibition (fraction of control) in test [17] was -0.13 (inactive). Moreover, in test [19], the differentiation response is 0.92% (inactive).

With `Cc1ccc(-n2c(C)cc(/C=C3/C(=O)NC(=O)N(C)C3=O)c2C)cc1`, the percent of DMSO control GFP in test [1] was 103% (inactive). Besides, the GFP response vs DMSO in test [2] and in [4] was 103% (inactive) in each case. For the same molecule, in [3], the percent response of DMSO control was 107% (inactive). Besides, the GFP response, % of DMSO in [5] was 106% (inactive). In test [6], this molecule displayed a double positive events of 64.1%. Besides, the vesicle binding response in test [6] was 164% (inactive). The inhibition is 0.25% (inactive) in test [7]; -0.22% (inactive) in test [11]; -1.4% (inactive) in test [14]; 0.3% (inactive) in [15]; -5% (inactive) in test [16]; -2% (inactive) in [18]. Also, in test [8], the superoxide response (% of plate) is 94.5% (inactive). In addition, in test [9], the aptamer binding inhibition is -5% (inactive). The results for the response in test [10] and in test [12] were 3.21% (inactive) and 5.34% (inactive), respectively. Also, the binding (% of control) in [13] was 108% (inactive). Further, in test [17], the efflux inhibition (fraction of control) is -0.22 (inactive). Also, the differentiation response in test [19] is -14.8% (inactive).

The values are drawn from PubChem BioAssay.
